The record followed here is PubChem BioAssay (Tox21).

Inconclusive results are not listed. Calls of active or inactive are those of the source. Unless noted, the call rests on the fitted dose curve; in most records, active means well fitted curve in the direction sought with a large enough effect in the repeat runs; inconclusive means weak or mixed curves; inactive means no such curve, though single readings can be large; an effect the other way counts as inactive or inconclusive.

Assay [1] is described as follows: qHTS assay to identify small molecule agonists of the estrogen receptor alpha (ER-alpha) signaling pathway in the presence of an antagonist - cell viability counter screen (AID 1259386).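 Further: cells exposed to compounds for 22 h at 37 °C before the viability read; nearly all actives have a fitted effect of over 30% in size.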 Further: potency means the concentration at half of the fitted maximal effect. An outline of the steps:
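VM7Luc4E2 cells (endogenous full-length ER-alpha, 4×ERE-luciferase) were held 5 days in phenol red-free medium with 10% charcoal-stripped FBS, plated, then given 10.0nM ICI-182,780 and compounds at 15 concentrations for 22hr at 37C; viability read by CellTiter-Fluor fluorescence.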

The target in assay [2] is Progesterone receptor (Homo sapiens) (UniProt P06401). The assay can be described thus: qHTS assay to identify small molecule agonists of the progesterone receptor (PR) signaling pathway (AID 1346784; calls by dose curve; further: nearly all actives have a fitted effect of over 30% in size; further: potency means the concentration at half of the fitted maximal effect). The gist of the method: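 PR-UAS-bla HEK 293T cells carrying a UAS-driven beta-lactamase reporter were seeded in medium with 2% charcoal-stripped FBS, preincubated 6 hr at 37C, then exposed to compounds in DMSO for 16 hr; agonism was read by LiveBLAzer B/G FRET fluorescence.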
For orientation: qHTS replaces the single test concentration by a dilution series.

Assay [3] in a line: qHTS assay to identify small molecule antagonists of the progesterone receptor (PR) signaling pathway - cell viability counter screen (AID 1346798). Further: nearly all actives have a fitted effect of over 50% in size. Further: potency means the concentration at half of the fitted maximal effect. The gist of the method:
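PR-UAS-bla HEK293T cells in medium with 2% charcoal-stripped FBS were treated with compounds plus R5020 for 16 hr at 37C. Cell viability was then read by CellTiter-Glo luminescence after 30 min at room temperature in the same wells.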

Assay [4] in a line: qHTS assay to identify small molecule agonists of the progesterone receptor (PR) signaling pathway - cell viability counter screen (AID 1346799; calls by dose curve; further: nearly all actives have a fitted effect of over 45% in size; further: potency means the concentration at half of the fitted maximal effect). An outline of the steps: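 PR-UAS-bla HEK293T cells, 3,000 per well in medium with 2% charcoal-stripped FBS, were preincubated 6 hr at 37C, then exposed to compounds for 16 hr; viability was read as CellTiter-Glo luminescence after 30 min at room temperature.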

The nature of assay [5]: qHTS assay to identify small molecule antagonists of the TGF-beta/Smad signaling pathway - cell viability counter screen (AID 1346824). Further: nearly all actives have a fitted effect of over 50% in size. An outline of the steps: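 Cytotoxicity counter-screen run in the same wells as the beta-lactamase Smad reporter read: CellTiter-Glo luminescence after 30 min at room temperature. HEK 293T SBE-bla cells had 5 hr compound exposure at 37 C with TGF-beta1 (0.25 ng/mL stock).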

Assay [6] is described as follows: qHTS assay to identify small molecule agonists of the TGF-beta/Smad signaling pathway - cell viability counter screen (AID 1346829). Further: top concentration of the series differs between compounds; nearly all actives have a fitted effect of over 45% in size. The gist of the method: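 Here the cytotoxicity of library compounds is measured in SBE-bla HEK 293T cells treated for 5 hr, using CellTiter-Glo added to wells already read for the beta-lactamase reporter.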
Assay [7] in a line: qHTS assay to identify small molecule agonists of the TGF-beta/Smad signaling pathway (AID 1346859; active means well fitted activation curve with a large enough effect in the signal ratio in the repeat runs, not every such curve was filed as active; the % refers to the signal ratio; further: series mostly up to about 77 µM). The gist of the method:
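HEK 293T cells stably carrying a beta-lactamase reporter driven by the Smad binding element were seeded overnight, exposed to DMSO-dissolved compounds for 5 hr at 37 C, 5% CO2, then loaded with FRET substrate for 2 hr at room temperature.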

In assay [8] the target is Thyrotropin-releasing hormone receptor (Homo sapiens) (UniProt P34981). The assay can be described thus: qHTS assay to identify small molecule antagonists of the thyrotropin-releasing hormone receptor (TRHR) signaling pathway (AID 1346877; active means well fitted inhibition curve with a large enough effect in the repeat runs, not every such curve was filed as active; further: series mostly up to about 51 µM). An outline of the steps:
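TRHR-expressing HEK293 cells were seeded, cultured 18 h at 37 °C, then loaded with calcium dye for 2 h. Compounds were pre-incubated 5 min at room temperature before 1 nM TRH (final) was added, and kinetic fluorescence was recorded for 3 min.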

For assay [9] the target is unchanged. Nature of the assay: qHTS assay to identify small molecule agonists of the thyrotropin-releasing hormone receptor (TRHR) signaling pathway (AID 1346891; calls by dose curve; further: series mostly up to about 58 µM). An outline of the steps: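 TRHR-expressing HEK293 cells were plated 18 h at 37 °C/5% CO2, loaded with calcium dye 2 h at 37 °C, then given compound in DMSO; fluorescence was read kinetically for 3 min at 1 s intervals.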

The target in assay [10] is Progesterone receptor (Homo sapiens) (UniProt P06401). Nature of the assay: qHTS assay to identify small molecule antagonists of the progesterone receptor (PR) signaling pathway (AID 1346795; active means well fitted inhibition curve with a large enough effect in the signal ratio in the repeat runs, not every such curve was filed as active; the % refers to the signal ratio; further: potency means the concentration at half of the fitted maximal effect). An outline of the steps: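 PR-UAS-bla HEK293T cells carrying a UAS-driven beta-lactamase reporter were plated in medium with 2% charcoal-stripped FBS and rested 6 hr at 37C. Compounds were added with 1 nM R5020 (final) for 16 hr, then FRET substrate loaded 2 hr at room temperature.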

Progesterone receptor (Homo sapiens), sequence (P06401 whole entry, looked up): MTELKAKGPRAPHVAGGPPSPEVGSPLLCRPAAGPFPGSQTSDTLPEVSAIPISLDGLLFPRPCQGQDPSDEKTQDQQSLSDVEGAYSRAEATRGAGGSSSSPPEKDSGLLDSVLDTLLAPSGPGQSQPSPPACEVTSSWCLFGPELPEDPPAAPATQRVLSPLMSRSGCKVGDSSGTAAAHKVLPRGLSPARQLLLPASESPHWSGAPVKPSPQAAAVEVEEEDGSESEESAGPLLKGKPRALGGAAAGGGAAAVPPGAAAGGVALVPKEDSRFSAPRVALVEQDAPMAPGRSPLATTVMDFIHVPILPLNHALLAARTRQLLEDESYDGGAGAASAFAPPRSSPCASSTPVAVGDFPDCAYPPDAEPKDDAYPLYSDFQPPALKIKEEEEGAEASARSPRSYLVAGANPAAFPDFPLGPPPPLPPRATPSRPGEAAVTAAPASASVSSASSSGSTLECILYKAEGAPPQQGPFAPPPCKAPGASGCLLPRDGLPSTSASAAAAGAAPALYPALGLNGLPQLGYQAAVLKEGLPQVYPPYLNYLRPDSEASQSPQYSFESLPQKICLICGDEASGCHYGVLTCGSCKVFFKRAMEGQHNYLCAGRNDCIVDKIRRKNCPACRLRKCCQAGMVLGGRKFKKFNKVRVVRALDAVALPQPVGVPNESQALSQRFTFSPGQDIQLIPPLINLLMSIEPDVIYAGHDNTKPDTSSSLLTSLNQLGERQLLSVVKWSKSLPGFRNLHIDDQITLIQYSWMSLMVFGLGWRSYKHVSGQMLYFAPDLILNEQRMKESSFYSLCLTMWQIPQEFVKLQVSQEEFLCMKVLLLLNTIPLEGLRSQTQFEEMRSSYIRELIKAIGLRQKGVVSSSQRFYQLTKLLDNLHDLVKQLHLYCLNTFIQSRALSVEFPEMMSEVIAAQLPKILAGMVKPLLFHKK
Thyrotropin-releasing hormone receptor (Homo sapiens), sequence (P34981 whole entry, looked up): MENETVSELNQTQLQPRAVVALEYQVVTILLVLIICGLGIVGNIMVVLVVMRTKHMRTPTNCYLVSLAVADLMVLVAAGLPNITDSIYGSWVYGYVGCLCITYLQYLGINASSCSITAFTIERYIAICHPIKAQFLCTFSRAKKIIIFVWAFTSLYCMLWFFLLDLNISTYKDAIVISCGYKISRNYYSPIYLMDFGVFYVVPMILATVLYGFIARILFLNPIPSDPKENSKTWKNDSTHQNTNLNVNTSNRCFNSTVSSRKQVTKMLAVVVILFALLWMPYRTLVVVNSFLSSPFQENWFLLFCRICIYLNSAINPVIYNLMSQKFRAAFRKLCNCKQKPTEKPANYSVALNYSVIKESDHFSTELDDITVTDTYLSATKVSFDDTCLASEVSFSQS

On to `CCOc1cc(OCC)c(C(C)=O)cc1OCC`, for which the Potency in assay [1] is 21.3 µM (active). The Potency result in assay [2], in [3] and in [4] was “inactive” in each case. Also, the compound was classed as inactive in [5], in assay [6], in assay [7], in assay [8] and in assay [9].

With `CC(=O)S[C@H](C(=O)N[C@H]1Cc2ccccc2[C@H]2CCC[C@@H](C(=O)O)N2C1=O)C(C)C`, the Potency entry in assay [1], in [2], in assay [3] and in [4] was “inactive” each time. Moreover, the outcome in assay [5], in [6], in [7], in [8] and in [9] was inactive.

Consider `O=C(N[C@@H](Cc1ccccc1)[C@@H](O)C(=O)N1C[C@@H](O)[C@@H](O)C1)c1cc2cc(Cl)ccc2[nH]1`, for which the Potency entry in [1], in assay [2], in [3] and in [4] was “inactive” each time. The compound was called inactive in assay [5], in [6], in [7], in assay [8] and in [9].

Regarding `O=c1c2ccccc2oc2ccccc12`, the Potency entry in assay [1], in [2], in assay [10] and in assay [4] was “inactive” in each case. The outcome in assay [5], in assay [6], in assay [7], in assay [8] and in [9] was inactive.

In the case of `CCCC1CCOC(C)S1` (stereo not given), the Potency entry in [1], in [2] and in [10] was “inactive” each time. Further, the compound was called inactive in [5], in assay [6], in [7], in assay [8] and in assay [9].

Regarding `Cc1c(Cl)cccc1Nc1ccccc1C(=O)O`, the Potency result in assay [1], in assay [2] and in assay [3] was “inactive” in each case. Further, the result in [6], in assay [8] and in assay [9] was inactive.

On to `O=[N+]([O-])c1ccc(Cl)cc1Cl`, for which the Potency entry in assay [1] and in assay [10] was “inactive” each time. In addition, the Potency in assay [2] was 24 µM (active). Further, the outcome in [5], in [6], in [7], in assay [8] and in assay [9] was inactive.

Take `Cc1cc(C)c(C)c(O)c1`: the Potency entry in assay [1], in assay [2] and in assay [3] was “inactive” throughout. In addition, the compound was called inactive in assay [5], in assay [6], in [7], in assay [8] and in assay [9].

As to `CC(=O)Nc1cccc(N)c1`, the Potency entry in [1], in assay [2] and in [10] was “inactive” each time. Further, the outcome in assay [6], in assay [7], in assay [8] and in [9] was inactive.

For the compound `CCC(C)C1N=C(C)C(C)S1` (stereo not given), the Potency result in [1], in assay [2], in assay [3] and in [4] was “inactive” throughout. Moreover, the compound was called inactive in assay [5], in assay [6], in assay [7], in assay [8] and in assay [9].

Consider `C[C@H](N)C(=O)N[C@@H](C)C(=O)NC1[C@H]2CN(c3nc4c(cc3F)c(=O)c(C(=O)O)cn4-c3ccc(F)cc3F)C[C@@H]12` (stereo not given in full), for which the Potency result in [1], in assay [2] and in assay [3] was “inactive” each time. The outcome in assay [5], in assay [6], in assay [8] and in assay [9] was inactive.

Regarding `CCCC1CCCC(=O)O1` (stereo not given), the Potency result in [1], in assay [2] and in [10] was “inactive” throughout. Also, the compound was classed as inactive in [6], in assay [8] and in [9].

Turning to `CCOc1ccc2c(c1)C(C)CC(C)(C)N2` (stereo not given), the Potency entry in assay [1], in [2], in assay [3] and in [4] was “inactive” each time. Moreover, the compound was called inactive in [5], in assay [6], in [7], in assay [8] and in [9].

Consider `Sc1nc(S)nc(S)n1`, for which the Potency entry in assay [1], in assay [2] and in assay [10] was “inactive” in each case. The compound was called inactive in [5], in [6], in assay [7], in assay [8] and in assay [9].

Regarding `CCOC(=O)CC(O)(CC(=O)OCC)C(=O)OCC`, the Potency entry in [1], in assay [2], in assay [3] and in assay [4] was “inactive” each time. The outcome in [6] and in [7] was inactive.

Turning to `C[C@H]1C[C@H]2[C@@H]3CCC4=CC(=O)C=C[C@]4(C)[C@@]3(F)[C@@H](O)C[C@]2(C)[C@@]1(O)C(=O)COP(=O)(O)O`, the Potency result in assay [1], in assay [2], in assay [3] and in [4] was “inactive” throughout. The result in assay [5], in [6], in assay [7], in assay [8] and in assay [9] was inactive.

For `CC(C(=O)O)c1ccc2c(c1)Cc1cccnc1O2` (stereo not given), the Potency entry in assay [1], in assay [2], in assay [10] and in [4] was “inactive” each time. Moreover, the call in assay [5], in [6], in [8] and in assay [9] was inactive.

As to `CCCCCCOC(=O)c1ccccc1`, the Potency result in assay [1] and in assay [2] was “inactive” in each case. Besides, the Potency in assay [3] was 15.4 µM (active); in assay [4], 17.2 µM (active). The result in [5], in assay [6], in [7], in assay [8] and in assay [9] was inactive.

Consider `CCCCCCCCCCCCCCCCC(=O)O`, for which the Potency result in assay [1], in [2], in assay [10] and in [4] was “inactive” in each case. Besides, the call in [6], in [7], in [8] and in assay [9] was inactive.

As for `CC(C)(C)c1cc(C=O)cc(C(C)(C)C)c1O`, the Potency entry in assay [1], in assay [2] and in assay [10] was “inactive” in each case. In addition, the call in [6], in assay [7], in [8] and in [9] was inactive.

In the case of `C=Cc1ccc(C=C)cc1`, the Potency entry in assay [1], in [2], in [3] and in assay [4] was “inactive” each time. Also, the outcome in assay [5], in assay [6], in [7], in assay [8] and in [9] was inactive.

Turning to `N#Cc1ccc(CC(=O)c2cccc(C(F)(F)F)c2)cc1`, the Potency result in assay [1], in assay [2] and in [3] was “inactive” in each case. Further, the compound was called inactive in assay [6], in assay [7], in assay [8] and in assay [9].

With `COc1cc(CNC(=O)CCCC/C=C/C(C)C)ccc1O`, the Potency entry in [1] and in assay [2] was “inactive” throughout. Also, in assay [10], the Potency is 53 µM (active). The result in assay [5], in assay [6], in [7], in assay [8] and in [9] was inactive.

`CCCc1ccc(OC)cc1`: the Potency entry in [1], in assay [2], in assay [3] and in assay [4] was “inactive” each time. In addition, the outcome in assay [5], in assay [6], in assay [7], in assay [8] and in assay [9] was inactive.

`CC(C)(C)N`: the Potency result in assay [1], in assay [2] and in [10] was “inactive” each time. For the same compound, the compound was classed as inactive in assay [6] and in assay [7].

Consider `CC(C)CCCCCOC(=O)CS`, for which the Potency entry in [1], in [2] and in assay [4] was “inactive” throughout. Besides, the compound was classed as inactive in [5], in [6], in assay [7], in assay [8] and in [9].

`CC1(C)C(=O)NC(=O)N1CO`: the Potency entry in assay [1], in [2] and in [10] was “inactive” throughout. The compound was called inactive in assay [6] and in assay [7].
